Broadly, the AC50 is the concentration giving half of the maximal activity seen.

The source of these data is PubChem BioAssay (EPA / NIEHS).

The source made the active and inactive calls. Rule for the calls: active = hit-call score of the fitted dose curve at least 0.9, where 1 is the maximum; inactive = score below 0.9.

The target of assay [1] is Transcription factor E2F1 (Homo sapiens) (UniProt Q01094). The assay is described as follows: ATG_E2F_CIS: Attagene CIS-FACTORIAL HepG2 Assay for human E2F Transcription Factor 1 (AID 2282935). The settings on record: HepG2 Attagene cis-reporter, E2F reporter RNA transcripts; actives raise or lower the signal. In short, it runs like this:
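Gain or loss of reporter transcript, fitted against DMSO, reflects E2F1-driven transcription. Transiently transfected HepG2 dosed 24 h before RNA isolation. Quantified by fluorescent RT-PCR products separated by capillary electrophoresis.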

Assay [2] can be described thus: ATG_E_Box_CIS: Attagene CIS-FACTORIAL HepG2 Assay for human Enhancer Box (E-box) (AID 2282936). The settings on record: HepG2 E-box cis-reporter transcription, actives raise or lower the signal. The method, boiled down:
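E-box-driven reporter transcripts measured in transiently transfected HepG2 after 24 h exposure: RNA reverse-transcribed, PCR-amplified, fluorescently labelled, digested and resolved by capillary electrophoresis. Gain or loss relative to DMSO.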

Assay [3] is described as follows: ATG_M_61_CIS: Attagene CIS-FACTORIAL HepG2 Assay for M61 Transcription Factor (Internal Marker) (AID 2282937). To be noted: HepG2 Attagene CIS-FACTORIAL M61 internal marker reporter; actives raise or lower the signal. In short, it runs like this:
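Human liver HepG2, transient MRTU transfection (cis promoter elements), 24 h compound. Total RNA → oligo(dT) RT → PCR → FAM label → HpaI → CE. Internal background marker; bidirectional fitting, DMSO = baseline.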

A short description of assay [4]: ATG_EGR_CIS: Attagene CIS-FACTORIAL HepG2 Assay for human Early Growth Response 1 (EGR1) (AID 2282938). To be noted: HepG2 Attagene CIS-FACTORIAL EGR reporter mRNA; actives raise or lower the signal. In short, it runs like this:
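Transient transfection of human HepG2 with multiple cis-regulated reporter units, chemical exposure 24 h, total RNA isolated. Reverse transcription, PCR, fluorescent labelling and capillary electrophoresis quantify reporter transcripts; activity fitted bidirectionally against DMSO.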

The nature of assay [5]: ATG_M_19_CIS: Attagene CIS-FACTORIAL HepG2 Assay for M19 Transcription Factor (Internal Marker) (AID 2282939). The settings on record: HepG2 Attagene CIS-FACTORIAL M19 internal marker reporter; actives raise or lower the signal. The method, boiled down:
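Chemical-treated HepG2 (24 h) with MRTU constructs; reporter transcripts detected by fluorescent RT-PCR fragment analysis on capillary electrophoresis. Internal background marker, DMSO as baseline.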

Assay [6] can be described thus: ATG_ERE_CIS: Attagene CIS-FACTORIAL HepG2 Assay for Estrogen Response Element (ERE) (AID 2282940). To be noted: HepG2 ERE cis-reporter, Attagene RNA transcript; actives raise or lower the signal. The method, boiled down: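 Human liver cells (HepG2) bearing transiently transfected, promoter-regulated reporter units were exposed 24 h. Reporter mRNA induction was detected by capillary electrophoresis of labelled RT-PCR products and fitted bidirectionally to DMSO.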

The nature of assay [7]: ATG_Ets_CIS: Attagene CIS-FACTORIAL HepG2 Assay for human Erythroblast Transformation Specific (ETS) (AID 2282941). To be noted: HepG2 ETS cis-reporter transcription, actives raise or lower the signal. In short, it runs like this: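 Endogenous transcription factor activity read as reporter mRNA via RT-PCR and capillary electrophoresis, with gain or loss fitted bidirectionally against DMSO. Human HepG2 liver cells, transiently transfected CIS reporter constructs, 24 h exposure.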

The target of assay [8] is Hepatocyte nuclear factor 3-beta (Homo sapiens) (UniProt Q9Y261). The assay is described as follows: ATG_FoxA2_CIS: Attagene CIS-FACTORIAL HepG2 Assay for human Forkhead box A2 (FOXA2) (AID 2282942). The settings on record: HepG2 cis-reporter transcription factor activity, 24 h; actives raise or lower the signal. In short, it runs like this:
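Transient MRTU transfection of HepG2 liver cells; 24 h treatment; total RNA → oligo(dT) RT → PCR → FAM primer extension → HpaI cut → CE. Bidirectional fit vs DMSO.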

Assay [9] in a line: ATG_FoxO_CIS: Attagene CIS-FACTORIAL HepG2 Assay for human Forkhead box O (FoxO) (AID 2282943). The settings on record: HepG2 Attagene cis-reporter, FoxO element, mRNA; actives raise or lower the signal. The method, boiled down:
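Endogenous transcription factor activity read from multiplexed cis-promoter reporter transcripts in transiently transfected HepG2, 24 h after dosing. Reporter RNA measured via RT-PCR plus capillary electrophoresis of FAM-labeled products; gain or loss relative to DMSO.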

A short description of assay [10]: ATG_GATA_CIS: Attagene CIS-FACTORIAL HepG2 Assay for human GATA Binding Protein (AID 2282944). To be noted: HepG2 GATA cis-element reporter, Attagene multiplex mRNA; actives raise or lower the signal. In short, it runs like this:
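Transfected cis-reporter HepG2 cells were treated with chemicals for 24 hours. Total RNA was then converted to cDNA, amplified with reporter-specific primers and analysed by fluorescent capillary electrophoresis, using DMSO-treated wells as baseline.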

Sequence of Transcription factor E2F1 (Homo sapiens) (Q01094 whole entry, looked up): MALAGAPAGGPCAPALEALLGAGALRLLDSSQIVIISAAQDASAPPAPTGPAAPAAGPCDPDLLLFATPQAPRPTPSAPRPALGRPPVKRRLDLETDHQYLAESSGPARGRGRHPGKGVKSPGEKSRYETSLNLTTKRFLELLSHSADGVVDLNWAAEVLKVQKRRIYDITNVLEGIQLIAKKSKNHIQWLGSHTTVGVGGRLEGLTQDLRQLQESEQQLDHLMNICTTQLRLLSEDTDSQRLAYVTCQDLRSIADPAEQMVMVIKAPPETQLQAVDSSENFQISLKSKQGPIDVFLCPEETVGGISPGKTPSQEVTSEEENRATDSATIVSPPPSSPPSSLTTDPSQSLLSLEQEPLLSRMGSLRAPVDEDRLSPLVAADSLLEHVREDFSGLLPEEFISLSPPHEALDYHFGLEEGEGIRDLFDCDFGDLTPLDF
Sequence of Hepatocyte nuclear factor 3-beta (Homo sapiens) (Q9Y261 whole entry, looked up): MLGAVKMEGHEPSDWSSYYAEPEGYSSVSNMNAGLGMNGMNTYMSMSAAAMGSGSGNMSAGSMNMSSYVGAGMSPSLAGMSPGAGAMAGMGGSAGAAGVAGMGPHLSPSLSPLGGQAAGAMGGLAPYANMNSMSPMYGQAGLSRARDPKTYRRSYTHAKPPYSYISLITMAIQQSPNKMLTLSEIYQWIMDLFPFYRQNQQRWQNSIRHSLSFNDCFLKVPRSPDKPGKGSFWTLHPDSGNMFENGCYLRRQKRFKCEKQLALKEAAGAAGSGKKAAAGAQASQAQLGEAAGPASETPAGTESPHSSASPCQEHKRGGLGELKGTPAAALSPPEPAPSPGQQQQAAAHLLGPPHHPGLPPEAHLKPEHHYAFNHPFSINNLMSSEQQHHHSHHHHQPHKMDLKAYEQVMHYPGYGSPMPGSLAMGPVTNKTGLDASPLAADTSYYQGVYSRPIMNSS

Consider `Cc1cc(=O)[nH]c(=S)[nH]1`, for which the result in assay [1], in assay [2], in assay [3], in assay [4], in [5] and in assay [6] was inactive. The outcome in [7], in [8], in assay [9] and in assay [10] was inactive.

Take `CCNc1cccc(C)c1`: the outcome in assay [1], in assay [2], in [3], in [4], in assay [5] and in assay [6] was inactive. The result in [7], in [8], in assay [9] and in assay [10] was inactive.

As to `CCOC(=O)CCC(=O)OCC`, the result in [1], in assay [2], in assay [3], in assay [4], in assay [5] and in [6] was inactive. Also, the molecule was classed as inactive in assay [7], in assay [8], in assay [9] and in [10].

On to `CCCCCCCCCCC`, for which the molecule was classed as inactive in assay [1], in assay [2], in assay [3], in [4], in assay [5] and in assay [6]. For the same molecule, the outcome in [7], in assay [8], in assay [9] and in assay [10] was inactive.

In the case of `CNCc1cc(F)ccc1Oc1ccc(Cl)c(Cl)c1`, the molecule was called inactive in assay [1], in assay [2], in assay [3], in [4], in assay [5] and in assay [6]. The call in [7], in assay [8], in assay [9] and in assay [10] was inactive.

For `NCCO`, the call in assay [1], in [2], in assay [3], in assay [4], in assay [5] and in assay [6] was inactive. Besides, the molecule was classed as inactive in assay [7], in assay [8], in [9] and in assay [10].

With `Cc1ccc(N(C)C)cc1`, the molecule was classed as inactive in assay [1], in assay [2], in assay [3], in [4], in assay [5] and in assay [6]. The outcome in [7], in [8], in [9] and in assay [10] was inactive.

Regarding `Cc1cccc(Nc2cc(Cl)nc(SCC(=O)O)n2)c1C`, the result in assay [1], in assay [2], in [3], in assay [4], in [5] and in assay [6] was inactive. Moreover, the result in assay [7], in assay [8], in [9] and in assay [10] was inactive.

As for `CCCCCC(=O)O`, the result in [1], in assay [2], in [3], in assay [4], in assay [5] and in assay [6] was inactive. The molecule was classed as inactive in assay [7], in assay [8], in assay [9] and in [10].

Regarding `CC(C)c1ccc(C(=O)N=C(N)N)cc1S(C)(=O)=O`, the call in assay [1], in assay [2], in assay [3], in [4], in assay [5] and in assay [7] was inactive. Also, the molecule was called inactive in [8], in [9] and in [10]. Moreover, in assay [6], the AC50 is 71.7 µM (active).

Regarding `Cc1nc(C)nc(N2C[C@@H](C)N(c3ccnc([C@@H](C)O)n3)[C@@H](C)C2)n1`, the outcome in [1], in assay [2], in [3], in assay [4], in assay [5] and in assay [6] was inactive. Also, the outcome in assay [7], in assay [8], in assay [9] and in [10] was inactive.

For `C[C@]12C=CC(=O)C=C1CC[C@@H]1[C@@H]2C(=O)C[C@@]2(C)[C@H]1CC[C@]2(O)C(=O)CO`, the outcome in [1], in assay [2], in assay [3], in [4], in assay [5] and in [7] was inactive. Further, the molecule was called inactive in assay [8], in assay [9] and in assay [10]. The AC50 in [6] was 6.76 µM (active).

Regarding `C=CCc1ccc(O)c(OC)c1`, the molecule was called inactive in assay [1], in assay [2], in assay [3], in [4], in [5] and in assay [6]. The molecule was called inactive in [7], in [8], in assay [9] and in assay [10].

`COCCOCCOC`: the molecule was classed as inactive in [1], in [2], in assay [3], in assay [4], in [5] and in assay [6]. Moreover, the result in assay [7], in assay [8], in [9] and in [10] was inactive.

As to `CC(=O)Oc1ccccc1C(=O)O`, the molecule was classed as inactive in [1], in [2], in assay [3], in assay [4], in assay [5] and in assay [6]. Moreover, the result in [7], in [8], in assay [9] and in assay [10] was inactive.

Turning to `COc1cc(S(=O)(=O)O)c(C)cc1N=Nc1c(O)ccc2cc(S(=O)(=O)O)ccc12`, the outcome in assay [1], in assay [2], in [3], in assay [4], in assay [5] and in assay [6] was inactive. In addition, the outcome in [7], in assay [8], in [9] and in assay [10] was inactive.

As for `Cc1cccc([N+](=O)[O-])c1C`, the call in assay [1], in assay [2], in assay [3], in [4], in assay [5] and in [6] was inactive. Besides, the result in [7], in assay [8], in [9] and in assay [10] was inactive.

Turning to `Nc1ccc2c(c1)C(=O)c1ccccc1C2=O`, the result in assay [1], in [2], in [3], in [4], in assay [5] and in assay [7] was inactive. The molecule was called inactive in assay [8], in assay [9] and in assay [10]. Further, the AC50 in [6] was 7.14 µM (active).

Take `CC(=O)C(C)=CC1C(C)=CCCC1(C)C` (stereo not given): the result in assay [1], in assay [2], in [3], in assay [4], in [5] and in assay [7] was inactive. In addition, the result in [8], in assay [9] and in [10] was inactive. Moreover, the AC50 in assay [6] is 33.4 µM (active).

In the case of `CCCCC(CC)COC(=O)CC(C(=O)OCC(CC)CCCC)S(=O)(=O)O` (stereo not given), the molecule was classed as inactive in assay [1], in [2], in [3], in assay [4], in assay [5] and in assay [6]. The call in [7], in assay [8], in [9] and in assay [10] was inactive.

As for `C[Si]1(C)O[Si](C)(C)O[Si](C)(C)O[Si](C)(C)O1`, the call in assay [1], in assay [2], in assay [3], in assay [4], in assay [5] and in [7] was inactive. In addition, the result in assay [8], in assay [9] and in assay [10] was inactive. The AC50 in [6] was 27.2 µM (active).

Turning to `Cc1ccc(C(C)C)c(O)c1`, the molecule was called inactive in [1], in assay [2], in assay [3], in assay [4], in assay [5] and in assay [6]. In addition, the molecule was classed as inactive in assay [7], in assay [8], in [9] and in assay [10].

For `c1cc(-c2ccncc2)ccn1`, the result in assay [1], in assay [2], in assay [3], in [4], in [5] and in assay [6] was inactive. Moreover, the call in assay [7], in assay [8], in assay [9] and in [10] was inactive.
